A short description of experiment [1]: qHTS assay to identify small molecule antagonists of the thyroid receptor (TR) signaling pathway - cell viability counter screen (AID 743064). Further: nearly all actives have a fitted effect of over 50% in size. Further: potency means the concentration at half of the fitted maximal effect. The method, boiled down: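 Same-well viability check: GH3.TRE-Luc cells stimulated with 1 nM T3 alongside test compound for 23.5 h, followed by CellTiter-Fluor fluorescence.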
For orientation: Quantitative high-throughput screening tests each substance at several concentrations.

Experiment [2] is described as follows: qHTS assay to identify small molecule antagonists of the thyroid receptor (TR) signaling pathway (AID 743065). Further: nearly all actives have a fitted effect of over 55% in size. Further: potency means the concentration at half of the fitted maximal effect. The method, boiled down: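 GH3.TRE-Luc rat pituitary cells (two TREs driving luciferase) were dosed with compound, then stimulated with 1 nM T3 (final) for 23.5 h at 37 C. ONE-Glo luminescence was the read-out, with CellTiter-Fluor fluorescence as the cytotoxicity counter-screen.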

The subject of experiment [3] is thyroid hormone receptor (rat, GH3 cells). The experiment in a line: qHTS assay to identify small molecule agonists of the thyroid receptor (TR) signaling pathway (AID 743066; calls by dose curve).
A short description of experiment [4]: qHTS assay to identify small molecule antagonists of the estrogen receptor alpha (ER-alpha) signaling pathway - cell viability counter screen (AID 743074; calls by dose curve;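 further: HEK293 cells carrying ER-alpha-UAS-bla reporter stimulated with 17beta-estradiol; nearly all actives have a fitted effect of over 45% in size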).
The nature of experiment [5]: qHTS assay to identify small molecule antagonists of the estrogen receptor alpha (ER-alpha) signaling pathway using the BG1 cell line - cell viability counter screen (AID 743081).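 Further: compound given together with 17beta-estradiol as the ER stimulus; nearly all actives have a fitted effect of over 45% in size.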
The target in a further experiment is Aromatase (Homo sapiens) (UniProt P11511). The experiment in a line: qHTS assay to identify aromatase inhibitors (AID 743083). Further: nearly all actives have a fitted effect of over 55% in size. Further: potency means the concentration at half of the fitted maximal effect.
A short description of experiment [6]: qHTS assay to identify aromatase inhibitors - cell viability counter screen (AID 743084).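 Further: cells stimulated with testosterone during compound exposure; nearly all actives have a fitted effect of over 55% in size.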 Further: potency means the concentration at half of the fitted maximal effect.
The target of experiment [7] is Aryl hydrocarbon receptor (Homo sapiens) (UniProt P35869). As to the kind of experiment: qHTS assay to identify small molecule that activate the aryl hydrocarbon receptor (AhR) signaling pathway (AID 743085). Further: nearly all actives have a fitted effect of over 15% in size. Further: potency means the concentration at half of the fitted maximal effect.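 On activation: HG2L7.5c1 human HepG2 liver cells with stably integrated DRE-driven firefly reporter.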 The essentials:
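Reporter assay in engineered HepG2 line HG2L7.5c1, whose plasmid carries twenty dioxin responsive elements upstream of firefly luciferase. Treatment lasted 24 h at 37C; ONE-Glo luminescence gauged induction.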

Experiment [8] in a line: qHTS assay to identify small molecule that activate the aryl hydrocarbon receptor (AhR) signaling pathway - cell viability counter screen (AID 743086).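 Further: HepG2 liver cells carrying the AhR DRE luciferase reporter; nearly all actives have a fitted effect of over 45% in size.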 The method, boiled down: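 HepG2-AhR-luc (HG2L7.5c1) cells, 4000/well, treated 24 h at 37 C with compound; viability measured as CellTiter-Fluor fluorescence after 30 min in the same wells as the luciferase read.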
Experiment [9] is described as follows: qHTS assay to identify small molecule antagonists of the peroxisome proliferator-activated receptor gamma (PPARg) signaling pathway - cell viability counter screen (AID 743194). Further: nearly all actives have a fitted effect of over 55% in size. Further: potency means the concentration at half of the fitted maximal effect. The settings on record: Potency: co-treated with 50 nM rosiglitazone unless noted. The method, boiled down:
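Cytotoxicity counter screen in PPARg-bla HEK293H cells, same wells as reporter assay. Compounds plus 50 nM rosiglitazone (final) for 17 h at 37 C, then viability read by CellTiter-Glo luminescence.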

Experiment [10] can be described thus: qHTS assay for small molecule agonists of the antioxidant response element (ARE) signaling pathway - cell viability counter screen (AID 743203; calls by dose curve; further: nearly all actives have a fitted effect of over 55% in size; further: potency means the concentration at half of the fitted maximal effect). The essentials:
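Parallel cytotoxicity read-out for the ARE-bla screen: HepG2 reporter cells, 16 hrs with compounds, then CellTiter-Glo luminescence.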

Experiment [11] is described as follows: qHTS assay for small molecule activators of the heat shock response signaling pathway (AID 743210; active means well fitted activation curve with a large enough effect in the signal ratio in the repeat runs, with a control signal flat, not every such curve was filed as active; inconclusive means weak or mixed curves; the % refers to the signal ratio). The essentials: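 Beta-lactamase reporter read-out: FRET substrate fluorescence after 2.5 h at RT, following 5 h compound treatment at 37 C of HeLa cells carrying HSE-driven bla reporter; quantitative HTS format.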
Experiment [12] can be described thus: qHTS assay for small molecule agonists of the antioxidant response element (ARE) signaling pathway (AID 743202; active means well fitted activation curve with a large enough effect in the signal ratio in the repeat runs, not every such curve was filed as active; inconclusive means weak or mixed curves, or effect the other way; inactive means no such curve, though single readings can be large or run the other way; the % refers to the signal ratio). The method, boiled down:
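HepG2 ARE-bla reporter line, 2,000 cells/well; 5 h preincubation 37 C/5% CO2; compound (DMSO) 16 h 37 C; B/G FRET substrate 2 h RT; fluorescence intensity.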

Experiment [13] in a line: qHTS assay for small molecule activators of the heat shock response signaling pathway - cell viability counter screen (AID 743209). Further: nearly all actives have a fitted effect of over 50% in size. Further: potency means the concentration at half of the fitted maximal effect. The method, boiled down:
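To flag cytotoxic compounds, HSE-bla HeLa cells plated at 1500 cells/well were dosed for 5 h at 37 C, followed by the reporter FRET read and then CellTiter-Glo, with luminescence recorded 30 min after reagent addition.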

In experiment [14] the target is Estrogen receptor (Homo sapiens) (UniProt P03372). The experiment in a line: qHTS assay to identify small molecule antagonists of the estrogen receptor alpha (ER-alpha) signaling pathway (AID 743069; active means well fitted curve in the direction sought with a large enough effect in the signal ratio in the repeat runs, not every such curve was filed as active; inconclusive means weak or mixed curves, or effect the other way; inactive means no such curve, though single readings can be large or run the other way; the % refers to the signal ratio). The essentials: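 Beta-lactamase FRET fluorescence is read after 2 hr at room temperature with LiveBLAzer B/G substrate. Before that, ER-alpha-bla HEK293 cells sit 4 hr after plating, then receive compound plus 17beta-estradiol and incubate 18 hr at 37C.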

Experiment [15] shares this target. As to the kind of experiment: qHTS assay to identify small molecule agonists of the estrogen receptor alpha (ER-alpha) signaling pathway (AID 743075; calls by dose curve;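 further: HEK293 GripTite cells with ER-alpha and UAS-driven beta-lactamase reporter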; further: potency means the concentration at half of the fitted maximal effect).
For experiment [16] the target is unchanged. As to the kind of experiment: qHTS assay to identify small molecule agonists of the estrogen receptor alpha (ER-alpha) signaling pathway using the BG1 cell line (AID 743079). Further: nearly all actives have a fitted effect of over 20% in size. Further: potency means the concentration at half of the fitted maximal effect. As to conditions: BG1Luc4E2 cells, ERE-luciferase agonist, 22 h; activation: at 70.3 µM (top of the series).
Experiment [17] in a line: qHTS assay to identify small molecule antagonists of the estrogen receptor alpha (ER-alpha) signaling pathway using the BG1 cell line (AID 743080; calls by dose curve;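 further: BG1 cells stimulated with 17beta-estradiol alongside compound; nearly all actives have a fitted effect of over 25% in size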; further: potency means the concentration at half of the fitted maximal effect). The method, boiled down: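 Quantitative HTS on the Tox21 10K library: BG1 cells with endogenous ER-alpha and ERE-luciferase reporter, 17beta-estradiol stimulation, 21.5 h compound exposure, luminescence endpoint with parallel fluorescence cytotoxicity counter-read.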

Experiment [18] has as its target Peroxisome proliferator-activated receptor gamma (Homo sapiens) (UniProt P37231). As to the kind of experiment: qHTS assay to identify small molecule agonists of the peroxisome proliferator-activated receptor gamma (PPARg) signaling pathway (AID 743094; active means well fitted activation curve with a large enough effect in the signal ratio in the repeat runs, not every such curve was filed as active; inconclusive means weak or mixed curves, or effect the other way; inactive means no such curve, though single readings can be large or run the other way; the % refers to the signal ratio). The essentials: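 Fluorescence-based beta-lactamase readout in HEK293H PPARg UAS-bla cells after 17 h compound exposure (37C) and 1 h B/G FRET substrate incubation at room temperature.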

Several values for one entry are separate records, joined by “and”; a condition that tells them apart may be missing. Equal entries are not always repeated. A structure can be active in one record and inactive in another. Activity calls are given as the source filed them. Unless noted, the call rests on the fitted dose curve; in most records, active means well fitted curve in the direction sought with a large enough effect in the repeat runs; inconclusive means weak or mixed curves; inactive means no such curve, though single readings can be large; an effect the other way counts as inactive or inconclusive.

Among the data in PubChem BioAssay (Tox21) are Potency values, retold here.

Sequence of Aryl hydrocarbon receptor (Homo sapiens) (P35869 whole entry, looked up): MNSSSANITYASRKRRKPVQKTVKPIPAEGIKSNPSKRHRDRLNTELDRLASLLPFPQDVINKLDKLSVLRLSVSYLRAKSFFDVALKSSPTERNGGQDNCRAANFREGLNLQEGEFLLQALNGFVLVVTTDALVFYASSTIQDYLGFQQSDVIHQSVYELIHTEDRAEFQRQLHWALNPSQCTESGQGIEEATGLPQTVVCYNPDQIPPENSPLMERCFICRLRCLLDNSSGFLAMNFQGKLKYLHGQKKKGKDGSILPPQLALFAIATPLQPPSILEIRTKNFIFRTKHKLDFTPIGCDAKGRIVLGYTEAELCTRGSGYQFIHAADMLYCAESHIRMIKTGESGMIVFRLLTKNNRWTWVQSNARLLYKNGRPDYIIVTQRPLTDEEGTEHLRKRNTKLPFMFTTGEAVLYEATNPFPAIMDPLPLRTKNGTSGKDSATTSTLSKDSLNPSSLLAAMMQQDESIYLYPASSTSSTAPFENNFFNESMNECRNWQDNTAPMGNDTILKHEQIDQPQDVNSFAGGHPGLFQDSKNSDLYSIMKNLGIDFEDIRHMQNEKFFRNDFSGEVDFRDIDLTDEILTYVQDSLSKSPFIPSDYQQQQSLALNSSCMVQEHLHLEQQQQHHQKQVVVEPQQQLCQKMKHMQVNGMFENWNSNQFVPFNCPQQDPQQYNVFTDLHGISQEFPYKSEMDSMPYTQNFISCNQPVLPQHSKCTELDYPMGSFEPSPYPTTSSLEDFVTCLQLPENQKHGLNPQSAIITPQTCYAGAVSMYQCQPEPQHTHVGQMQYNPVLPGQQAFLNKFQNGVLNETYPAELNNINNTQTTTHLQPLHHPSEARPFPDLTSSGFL
Sequence of Aromatase (Homo sapiens) (P11511 whole entry, looked up): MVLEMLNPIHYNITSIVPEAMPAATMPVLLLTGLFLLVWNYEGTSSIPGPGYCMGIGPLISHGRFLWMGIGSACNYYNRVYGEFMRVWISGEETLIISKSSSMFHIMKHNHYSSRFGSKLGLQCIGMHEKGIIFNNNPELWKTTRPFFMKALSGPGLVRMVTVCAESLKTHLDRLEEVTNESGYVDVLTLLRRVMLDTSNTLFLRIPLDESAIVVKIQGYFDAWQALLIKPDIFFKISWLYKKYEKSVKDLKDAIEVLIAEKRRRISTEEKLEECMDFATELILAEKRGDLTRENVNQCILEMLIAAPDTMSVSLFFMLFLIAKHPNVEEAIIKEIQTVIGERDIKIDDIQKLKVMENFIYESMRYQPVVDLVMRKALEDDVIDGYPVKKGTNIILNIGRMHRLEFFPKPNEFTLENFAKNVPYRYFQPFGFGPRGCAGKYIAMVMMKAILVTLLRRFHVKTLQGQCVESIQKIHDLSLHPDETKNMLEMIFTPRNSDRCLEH
Sequence of Estrogen receptor (Homo sapiens) (P03372 whole entry, looked up): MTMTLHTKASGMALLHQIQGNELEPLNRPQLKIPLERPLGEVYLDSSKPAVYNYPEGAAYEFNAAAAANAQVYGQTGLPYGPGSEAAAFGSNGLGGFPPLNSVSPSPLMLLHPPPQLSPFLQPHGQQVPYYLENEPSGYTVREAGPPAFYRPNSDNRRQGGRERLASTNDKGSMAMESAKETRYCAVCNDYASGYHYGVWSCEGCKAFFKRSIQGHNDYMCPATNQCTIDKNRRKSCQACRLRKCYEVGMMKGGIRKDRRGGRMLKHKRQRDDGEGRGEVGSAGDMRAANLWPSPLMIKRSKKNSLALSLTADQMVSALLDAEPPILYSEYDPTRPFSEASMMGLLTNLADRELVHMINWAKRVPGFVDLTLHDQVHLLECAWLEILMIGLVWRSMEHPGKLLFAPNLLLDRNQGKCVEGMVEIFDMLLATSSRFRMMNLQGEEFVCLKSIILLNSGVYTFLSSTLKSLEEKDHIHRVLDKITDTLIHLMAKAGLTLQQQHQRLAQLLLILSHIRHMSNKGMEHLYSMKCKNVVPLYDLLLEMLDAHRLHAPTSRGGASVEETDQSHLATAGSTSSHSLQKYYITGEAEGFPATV
Sequence of Peroxisome proliferator-activated receptor gamma (Homo sapiens) (P37231 whole entry, looked up): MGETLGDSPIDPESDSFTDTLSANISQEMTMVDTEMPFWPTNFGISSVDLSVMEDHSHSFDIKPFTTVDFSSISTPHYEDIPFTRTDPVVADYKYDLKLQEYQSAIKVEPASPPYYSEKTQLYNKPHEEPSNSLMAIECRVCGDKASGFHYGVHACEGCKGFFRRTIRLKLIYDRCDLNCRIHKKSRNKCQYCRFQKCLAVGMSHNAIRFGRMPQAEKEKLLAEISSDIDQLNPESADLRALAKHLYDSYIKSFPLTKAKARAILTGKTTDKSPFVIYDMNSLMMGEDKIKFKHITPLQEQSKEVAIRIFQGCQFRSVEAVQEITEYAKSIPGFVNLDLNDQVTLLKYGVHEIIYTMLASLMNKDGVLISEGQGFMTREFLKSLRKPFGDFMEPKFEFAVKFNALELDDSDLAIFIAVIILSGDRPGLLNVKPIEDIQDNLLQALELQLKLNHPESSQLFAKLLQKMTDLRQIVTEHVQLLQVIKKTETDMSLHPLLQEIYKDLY

`Cc1nn(-c2cc(NS(C)(=O)=O)c(Cl)cc2Cl)c(=O)n1C(F)F`: the Potency entry (in experiment [1]; in [2]; in [3]; in experiment [4]; in experiment [5]; with Aromatase (Homo sapiens)) was “inactive” in each case. The Potency result in experiment [6], in experiment [7], in [8], in experiment [9], in [10] and in experiment [11] was “inactive” in each case.
Regarding `C1=CCC=C1`, the Potency result in experiment [1], in experiment [2], in [3], in experiment [4], in experiment [5] and in [6] was “inactive” throughout. The Potency entry in experiment [8], in [9], in experiment [12], in experiment [10] and in experiment [13] was “inactive” throughout.
`CO/N=C(\C(=O)OC)c1ccccc1CO/N=C(\C)c1cccc(C(F)(F)F)c1`: the Potency in experiment [1] is 34.4 µM (active); in experiment [2] it was 0.969 µM (active); in the experiment with Aromatase (Homo sapiens), 61.1 µM (active). In addition, the Potency entry in experiment [3], in experiment [7] and in experiment [8] was “inactive” throughout.
On to `ClC1=C(Cl)[C@]2(Cl)[C@H]3[C@H]([C@@H]4C=C[C@H]3C4)[C@@]1(Cl)C2(Cl)Cl`, for which the Potency in [1] was 68.5 µM (active) and 61.1 µM (active); in experiment [2] it was 54.5 µM (active); in experiment [9], 49 µM (active); in [10], “inactive and 54.5 µM (active)”; in [13], “inactive and 24.5 µM (active)”. The Potency result in experiment [14], in [4], in experiment [15], in experiment [16], in experiment [17] and in [5] was “inactive” throughout. For the same compound, the Potency result (with Aromatase (Homo sapiens); in [6]; in experiment [7]; in [8]; in experiment [18]; in [12]) was “inactive” throughout. In experiment [11], the Potency result was “inactive”.
As for `[Cl-].[Cl-].[Sn+2]`, the Potency entry (in experiment [1]; in [2]; in experiment [3]; in experiment [4]; with Aromatase (Homo sapiens); in experiment [6]) was “inactive” each time. The Potency result in [7], in [8] and in [11] was “inactive” in each case.
Take `O=C(N[C@@H]1N=C(c2ccccc2F)c2cccc3c2N(CC3)C1=O)c1cc2ccccc2[nH]1`: the Potency entry in experiment [1], in experiment [3], in [6], in experiment [8], in [9] and in experiment [10] was “inactive” each time. Besides, in experiment [13], the Potency entry was “inactive”. The figures for the Potency in [2] and in experiment [7] were 6.68 µM (active) and 0.0668 µM (active), respectively.
For `O=S1OCC2C(CO1)C1(Cl)C(Cl)=C(Cl)C2(Cl)C1(Cl)Cl` (configuration not stated), the Potency in [1] was 61.2 µM (active) and 54.4 µM (active); in [2], 61.2 µM (active) and 61.1 µM (active); in [15], 43.7 µM [inconclusive] (active) and inactive; in experiment [16] it was 1.94 µM (active); in experiment [17], 61.2 µM (active) and 61.1 µM (active); with Aromatase (Homo sapiens), 27.3 µM (active). The figures for the Potency in [6], in [10] and in [13] were 48.6 µM (active), 54.4 µM (active) and 24.5 µM (active), respectively. The Potency entry in experiment [14], in experiment [4], in experiment [5], in [7] and in experiment [8] was “inactive” in each case.
Turning to `COCCC#N`, the Potency entry (in experiment [1]; in [2]; in experiment [3]; in [4]; in [5]; in the experiment with Aromatase (Homo sapiens)) was “inactive” throughout. For the same compound, the Potency entry in experiment [6], in [8], in [18], in experiment [9], in experiment [12] and in experiment [10] was “inactive” in each case. In addition, the Potency entry in experiment [11] was “inactive”.
